In PubChem BioAssay (Tox21):
Unmarked numbers belong to inactive results. The call rests on the fitted dose curve; in most records, active means well fitted activation curve with a large enough effect in the repeat runs; inconclusive means weak or mixed curves; inactive means flat fitted curve, though single readings scatter.

Assay: Caspase-3/7 induction in CHO-K1 cells by small molecules, qHTS assay (AID 1346980); further: nearly all actives have a fitted effect of over 15% in size
Conditions: CHO-K1 caspase-3/7 induction, Caspase-Glo luminescence, 17 h; series mostly up to 92.4 µM; caspase-3/7 activation: at the top concentration
Description: National Center for Advancing Translational Sciences [NCATS]
NIH Chemical Genomics Center [NCGC]
U.S. Environmental Protection Agency [EPA]
National Institutes of Environmental Health Sciences [NIEHS]
National Toxicology Program [NTP]
Apoptosis is a process of programmed cell death and plays a central role in the development of multicellular organisms. It is a highly regulated process and induces cell death by activating caspases, which are the members of cysteine aspartic acid-specific protease (caspase) family. Caspases involved in apoptosis are classified by their mechanism of action as initiator caspases (caspase-2, -8, -9 and -10) and executioner caspases (caspase-3, -6, and -7). Inhibition of apoptosis results in number of cancers, autoimmune diseases, inflammatory diseases and viral infection. To identify small molecule compounds that induce apoptosis, a homogeneous, luminescent Caspase-Glo 3/7 assay was used. Wild type CHO-K1 cells were used to screen Tox21 libraries for identifying caspase-3/7 activity inducers.
CHO-K1 cells were dispensed at 1,500 per well in 5uL of culture medium into white solid bottom 1536-well plates (Corning Life Sciences, Corning, NY) using a Multidrop Combi (Thermo Scientific, Waltham, MA) dispenser. The assay plates were incubated at 37 C and 5% CO2 for 5hr, and then 23nL of compounds dissolved in DMSO and positive control were transferred using a Pintool station (Wako, San Diego, CA). The assay plates were incubated at 37C and 5% CO2 for 17hr. For caspase-3/7 activity read, 4uL of Caspase-Glo 3/7 reagent (Promega Corporation, Madison, WI) was added to each well of the assay plates using Flying Reagent Dispenser (FRD, Aurora Discovery, San Diego, CA) and incubated the assay plates at room temperature for 30min. The luminescence signal was quantified using a ViewLux plate reader (Perkin Elmer, Shelton, CT).
On the % scale 0 is the no-effect control and ±100 the full control effect.

Row | SMILES | caspase-3/7 activation
1 | O=C1CCC(=O)O1 | 1.63%
2 | CC/C=C\CCOC(=O)CC | 1.02%
3 | NCc1ccccc1Sc1ccccc1CO | 0.458% [at 42.5 µM]
4 | CC(=O)OC[C@H]1O[C@@H](n2ncc(=O)[nH]c2=O)[C@H](OC(C)=O)[C@@H]1OC(C)=O | -1.36% [at 42.5 µM]
5 | C=CCOc1ccccc1OCC(O)CNC(C)C (stereo not given) | -1.15% [at 42.5 µM]
6 | NC(=O)C(c1ccccc1)(c1ccccc1)[C@@H]1CCN(CCc2ccc3c(c2)CCO3)C1 | 0.287% [at 42.5 µM]
7 | CCCC(=O)Nc1ccc(O)c(C(C)=O)c1 | -0.0009% [at 42.5 µM]
8 | O=C(CS)Nc1ccccc1 | 0.36% [at 42.5 µM]
9 | CC1=CC[C@H](C(C)C)C=C1 | 1.38%
10 | CNCCCCOc1ccccc1Cc1ccccc1 | 2.25% [at 42.5 µM]
11 | CCOCC(O)COc1ccc(NC(=O)CC[S+](C)C)cc1 (stereo not given) | -0.121% [at 42.5 µM]
12 | O=C(Nc1ccc(S(=O)(=O)N2CCOCC2)cc1)c1cc(Cl)ccc1NS(=O)(=O)c1ccc(Cl)s1 | -0.496% [at 42.5 µM]
13 | CCCCC1=NC2(CCCC2)C(=O)N1Cc1ccc(-c2ccccc2-c2nn[nH]n2)cc1 | -1.45% [at 42.5 µM]
14 | O=C1CCCCCCCCCCCC(=O)OCCO1 | -2.77%
15 | CC(C)Nc1ccc(NC(C)C)c2c1C(=O)c1ccccc1C2=O | -2.63% [at 42.5 µM]
16 | CC(=O)c1ccc2c(c1)N(CCCN1CCC(CCO)CC1)c1ccccc1S2 | -0.806% [at 42.5 µM]
17 | CC(C)C[C@H]1C(=O)N2CCC[C@H]2[C@]2(O)O[C@](NC(=O)[C@@H]3C=C4c5cccc6[nH]c(Br)c(c56)C[C@H]4N(C)C3)(C(C)C)C(=O)N12 | -3.12% [at 42.5 µM]
18 | NCC(=O)O | -1.83% [at 19 µM]
19 | COc1ccc(C(=O)Nc2nc3ccccc3c(NCc3ccccc3)c2C#N)cc1 | 0.559%
20 | COCCCN1CCC(NC(=O)c2cc(Cl)c(N)c3c2OCC3)CC1 | -1.35% [at 42.5 µM]

Row | SMILES | caspase-3/7 activation
21 | COC(=O)C1=C(C)NC(COC(N)=O)=C(C(=O)OC(C)C)C1c1cccc(Cl)c1Cl (stereo not given) | -1.46% [at 42.5 µM]
22 | C=C(C)C(=O)OCC | 0.304%
23 | COc1ccc2cccc(CCNC(C)=O)c2c1 | 2.61% [at 42.5 µM]
24 | OC(C#CCN1CCCC1)(c1ccccc1)c1ccccc1 | -0.0189% [at 42.5 µM]
25 | CCCCC/C=C\C/C=C\CCCCCCCC(=O)NC(C)c1ccccc1 (stereo not given) | -0.204% [at 42.5 µM]
26 | O=C(NCC1CN(c2ccc(N3CCOCC3=O)cc2)C(=O)O1)c1ccc(Cl)s1 (stereo not given) | -1.55% [at 42.5 µM]
27 | Brc1c2ccccc2c(Br)c2ccccc12 | -0.773% [at 8.39 µM]
28 | C[C@H]1C[C@H]2[C@@H]3CCC4=CC(=O)C=C[C@]4(C)[C@@]3(Cl)[C@@H](O)C[C@]2(C)[C@@]1(O)C(=O)CO | -2.33% [at 42.5 µM]
29 | C[N+]1(C)CCC(OC(=O)C(O)(c2ccccc2)C2CCCC2)C1 (stereo not given) | 1.03% [at 42.5 µM]
30 | O=C(c1ccc(F)cc1)C1CCN(CCn2c(=S)[nH]c3ccccc3c2=O)CC1 | 0.126% [at 42.5 µM]
31 | COc1cc(C(=O)OCCCN2CCCN(CCCOC(=O)c3cc(OC)c(OC)c(OC)c3)CC2)cc(OC)c1OC | 0.268% [at 42.5 µM]
32 | COc1ccnc(CS(=O)c2nc3ccc(OC(F)F)cc3[nH]2)c1OC (stereo not given) | -1.54% [at 42.5 µM]
33 | Brc1c2ccccc2cc2ccccc12 | -1.01%
34 | CN(C)CCCN1c2ccccc2Sc2ccccc21 | -0.804% [at 42.5 µM]
35 | CC(C)=CCC/C(C)=C/CC/C(C)=C/CO | 2.54%
36 | C[C@H](CCC(=O)O)[C@H]1CC[C@H]2[C@@H]3CC[C@@H]4C[C@H](O)CC[C@]4(C)[C@H]3C[C@H](O)[C@]12C | 4.81%
37 | O=C(O)c1ccc(S(=O)(=O)O)cc1C(=O)O | 0.624%
38 | Cc1cc(C(=O)O)ccc1[N+](=O)[O-] | -0.106%
39 | CCCCCCCCCCCc1ccccc1 | -0.621%
40 | COS(=O)(=O)C(F)(F)F | -0.378%
